# Test results from PubChem BioAssay.
# Active and inactive are the calls of the source. Unless noted, the rule behind the calls is not given here.
# Experiments:
# [1] = liver-stage malaria parasite load reduction – cell-based, known kinase inhibitor set, luminescence, hepatoma host viability (AID 624392); settings: Plasmodium liver stage in hepatoma cells, luciferase luminescence, concentration not given here; liver cell % of control: measured here: host liver cell viability; parasite % of control: stronger effect = lower value;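 note: infected cells incubated roughly two days before readout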
# [2] = altered dexamethasone sensitivity, NF-kB reporter, cell-based, luciferase, IL-1B stimulus (AID 624486); settings: IL-1B + dexamethasone, luminescence; percent of negative control (+Dex): actives lie on both sides, concentration not given here; z-score: measured here: IL-1B alone, no Dex;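 for percent of negative control (+Dex): 100% = mean signal of vehicle control wells on the plate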
# [3] = C. elegans survival during P. aeruginosa infection – whole organism (AID 651566);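 note: tested at 14 µM; sign flipped so higher z means a lower ratio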; settings: C. elegans killed by P. aeruginosa, survival ratio
# [4] = pro-inflammatory signaling induction in mouse macrophages – cell-based, murine, luminescence (AID 652131); settings: murine macrophage pro-inflammatory reporter, stronger effect = higher value
# [5] = inducers of IRF3 signaling, differentiated THP-1 – cell-based, PMA-stimulated THP-1, luminescence (AID 1053176); settings: PMA-differentiated THP-1, IRF3 reporter luminescence; stronger effect = higher value
# [6] = MELAS cybrid and Rieske KO viability enhancers – cell-based, MELAS cybrids, Rieske KO mouse fibroblasts, CellTiter-Glo, primary screen (AID 1508586;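 active = mean z-score across replicates of 1.96 or higher in either the MELAS or the Rieske mutant cell line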;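 note: z relative to plate mean and SD of compound and empty wells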); settings: low glucose
# [7] = biological target: Cellular tumor antigen p53 (Homo sapiens) (UniProt P04637); assay: GFP-p53 level modulators in HPV16+ cells – imaging, known kinase inhibitor set, EGFP/DsRed ratio (AID 1053116); settings: GFP-p53 stability, stronger effect = higher value; EGFP object count: measured here: GFP-p53 positive objects count;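 note: cells exposed to compounds for 24 h at 37 °C before reading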
# [8] = Wnt pathway potentiators raising nuclear beta-catenin – imaging, WNT3A-conditioned medium, mouse C2C12, NPC library, primary screen (AID 1117326; in the data active = nuclear beta-catenin stimulation mostly above about 4.2%, no sharp cut-off; inactive = mostly below about 10%); settings: stronger effect = higher value
# [9] = stimulators of insulin release from INS-1E, primary screen, cell-based, 5 mM glucose, NPC library (AID 1117329;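 active = compound raises insulin release from rat beta cells at 5 mM glucose, no numeric limit stated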); settings: rat INS-1E insulin secretion, at 10 µM, stronger effect = higher value
# [10] = growth inhibition of GSK3B-pretreated HCT116 cells – cell-based, CellTiter-Glo, 0.2 to 20 µM (AID 1117336;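 active = compounds lowering colon cancer cell viability after pretreatment blocking the GSK3B kinase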); settings: HCT116 viability after GSK3B inhibitor, at 20 µM, stronger effect = higher value
# [11] = inhibition of endothelial tube formation, primary screen, imaging, VEGF stimulated, CD31 staining, tube area, NPC library (AID 1117340;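 active = compound that reduces growth-factor-driven endothelial tube area in a mixed cell culture, no cutoff stated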); settings: VEGF-stimulated ADSC/ECFC co-culture, at 10 µM, stronger effect = higher value
# [12] = GLP1 release stimulators, primary, NCI-H716, NPC library (AID 1117341;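 active = compound raises GLP1 secretion from the human gut endocrine cells, with no numeric limit stated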); settings: NCI-H716 cells, at 10 µM, stronger effect = higher value
# [13] = HCT116 colon cancer cell growth inhibition, primary screen, CellTiter-Glo luminescence, NPC library (AID 1117342;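 active = compounds that lower survival of HCT116 colon cancer cells in the luminescence readout, no numeric limit stated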); settings: at 20 µM (top of the series)
# [14] = reduced SW480 viability measured with CellTiter-Glo, NPC library, primary (AID 1117343;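 active = compounds that lower viability of the colon cancer cells in the luminescence readout, with no numeric limit stated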); settings: CellTiter-Glo luminescence; at 20 µM (top of the series)
# [15] = NPC library primary testing for decreased DLD-1 cell viability via CellTiter-Glo (AID 1117346;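 active = compounds that lower survival of DLD-1 colon cancer cells in the luminescence readout, no cutoff given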); settings: DLD-1 viability, CellTiter-Glo luminescence; at 20 µM (top of the series)
# [16] = MELAS cybrid survival, CellTiter-Glo 48 h, stronger effect = higher value
# [17] = Rieske KO mouse fibroblast survival, CellTiter-Glo 72 h
# Cellular tumor antigen p53 (Homo sapiens), sequence (P04637 whole entry, looked up): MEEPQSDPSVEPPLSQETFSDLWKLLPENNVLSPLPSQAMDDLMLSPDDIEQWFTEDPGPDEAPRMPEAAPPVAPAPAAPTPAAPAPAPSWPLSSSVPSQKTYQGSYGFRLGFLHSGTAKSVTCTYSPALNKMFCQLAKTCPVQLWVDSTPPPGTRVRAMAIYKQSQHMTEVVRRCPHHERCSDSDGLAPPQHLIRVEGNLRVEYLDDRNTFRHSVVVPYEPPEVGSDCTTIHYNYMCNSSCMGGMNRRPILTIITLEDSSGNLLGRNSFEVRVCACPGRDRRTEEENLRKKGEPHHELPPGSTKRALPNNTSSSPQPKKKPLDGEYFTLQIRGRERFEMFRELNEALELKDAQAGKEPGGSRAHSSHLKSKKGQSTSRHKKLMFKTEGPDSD
compound,measurement,setting,value
COc1cc(Nc2ncc(-c3ccccc3)o2)cc(OC)c1OC,liver cell % of control,[1],152%
same,parasite % of control,[1],18.6% (inactive)
same,percent of negative control (+Dex),[2],93.5% (inactive)
same,z-score,[2],0.42
same,z-score,[3],1.53 (inactive)
same,z-score,[4],-0.164 (inactive)
same,fraction signal,[5],-0.0025 (inactive)
same,z-score,[6]; [16],1.37 (inactive)
same,z-score,[6]; [17],-0.275
Fc1ccc(Oc2nccc(-c3c(-c4ccc(F)cc4)ncn3C3CCNCC3)n2)cc1,liver cell % of control,[1],104%
same,parasite % of control,[1],122% (inactive)
same,percent of negative control (+Dex),[2],107% (inactive)
same,z-score,[2],1.11
same,z-score,[3],-1.01 (inactive)
same,z-score,[4],7.24 (active)
same,fraction signal,[5],0 (inactive)
same,z-score,[6]; [16],-0.283 (inactive)
same,z-score,[6]; [17],-0.391
Cn1cc(C2=C(c3cn(C)c4cc(C(N)=O)ccc34)C(=O)NC2=O)c2ccccc21,liver cell % of control,[1],96.9%
same,parasite % of control,[1],59.1% (inactive)
same,percent of negative control (+Dex),[2],95% (inactive)
same,z-score,[2],-0.22
same,EGFP object count,[7],56.5
same,EGFP/DsRed ratio,[7],0.829 (active)
same,fraction signal,[5],-0.0005 (inactive)
O=C1NC(=O)C(=Cc2ccc3ncccc3c2)S1,liver cell % of control,[1],98%
same,parasite % of control,[1],60.7% (inactive)
same,percent of negative control (+Dex),[2],126% (active)
same,z-score,[2],3.21
same,EGFP object count,[7],5
same,EGFP/DsRed ratio,[7],0.206 (inactive)
same,fraction signal,[5],0.005 (inactive)
Cn1c(=O)c(Oc2ccccc2F)cc2cnc(NC3CCOCC3)nc21,liver cell % of control,[1],116%
same,parasite % of control,[1],49.5% (inactive)
same,percent of negative control (+Dex),[2],107% (inactive)
same,z-score,[2],0.09
same,EGFP object count,[7],7
same,EGFP/DsRed ratio,[7],0.313 (inactive)
same,fraction signal,[5],0.001 (inactive)
Nc1c(C(=O)c2cccc(C#CCN3CCOCC3)c2)cnn1-c1ccc(F)cc1,liver cell % of control,[1],159%
same,parasite % of control,[1],75.7% (inactive)
same,percent of negative control (+Dex),[2],120% (inactive)
same,z-score,[2],1.29
same,EGFP object count,[7],2.5
same,EGFP/DsRed ratio,[7],0.12 (inactive)
same,fraction signal,[5],0.0055 (inactive)
CC(C)Nc1ncc2cc(Oc3ccc(F)cc3F)c(=O)n(C)c2n1,liver cell % of control,[1],99.2%
same,parasite % of control,[1],50.9% (inactive)
same,percent of negative control (+Dex),[2],95.5% (inactive)
same,z-score,[2],-0.005
same,EGFP object count,[7],1
same,EGFP/DsRed ratio,[7],0.00675 (inactive)
same,fraction signal,[5],-0.0005 (inactive)
COc1ccccc1C1=C(Nc2ccccc2)C(=O)NC1=O,liver cell % of control,[1],112%
same,parasite % of control,[1],110% (inactive)
same,percent of negative control (+Dex),[2],102% (inactive)
same,z-score,[2],0.775
same,z-score,[3],-0.36 (inactive)
same,z-score,[4],-0.103 (inactive)
same,fraction signal,[5],-0.012 (inactive)
same,z-score,[6]; [16],-1.08 (inactive)
same,z-score,[6]; [17],-0.271
O=C1NC(=O)C(c2ccccc2)=C1Nc1ccccc1,liver cell % of control,[1],106%
same,parasite % of control,[1],119% (inactive)
same,percent of negative control (+Dex),[2],99.5% (inactive)
same,z-score,[2],0.395
same,z-score,[3],0.425 (inactive)
same,z-score,[4],-0.099 (inactive)
same,fraction signal,[5],-0.014 (inactive)
same,z-score,[6]; [16],-0.614 (inactive)
same,z-score,[6]; [17],-0.425
CNc1c2c(nn1C)CCCC2,nuclear beta-catenin stimulation,[8]; at 10 µM,0.2% (inactive)
same,nuclear beta-catenin stimulation,"[8]; stimulation, at 2 µM",0.4%
same,insulin secretion stimulation,[9],0% (inactive)
same,viability decrease,[10],-3.4% (inactive)
same,tube area decrease,[11],16.1% (inactive)
same,GLP1 secretion stimulation,[12],0% (inactive)
same,inhibition of viability,[13],-4.2% (inactive)
same,viability decrease (inhibition),[14],-2.2% (inactive)
same,viability decrease (inhibition),[15],0.1% (inactive)
Cc1cccc(Oc2nccc(-c3c(-c4ccc(F)cc4)ncn3C3CCNCC3)n2)c1C,liver cell % of control,[1],58.8%
same,parasite % of control,[1],99.5% (inactive)
same,percent of negative control (+Dex),[2],104% (inactive)
same,z-score,[2],0.6
same,z-score,[3],-0.775 (inactive)
same,z-score,[4],8.3 (active)
same,fraction signal,[5],-0.0055 (inactive)
same,z-score,[6]; [16],-0.134 (inactive)
same,z-score,[6]; [17],-0.269
CCCCCCCCCCCCCCCCCC(=O)O,nuclear beta-catenin stimulation,[8]; at 10 µM,0.8% (inactive)
same,nuclear beta-catenin stimulation,"[8]; stimulation, at 2 µM",0.7%
same,insulin secretion stimulation,[9],-1.2% (inactive)
same,viability decrease,[10],-8.8% (inactive)
same,tube area decrease,[11],-12.7% (inactive)
same,GLP1 secretion stimulation,[12],-0.3% (inactive)
same,inhibition of viability,[13],1.8% (inactive)
same,viability decrease (inhibition),[14],18.8% (inactive)
same,viability decrease (inhibition),[15],-6.85% (inactive)
Cc1[nH]cnc1C[C@H]1CCc2c(C)c3ccccc3n2C1=O,nuclear beta-catenin stimulation,[8]; at 10 µM,9.2% (inactive)
same,nuclear beta-catenin stimulation,"[8]; stimulation, at 2 µM",0.9%
same,insulin secretion stimulation,[9],-0.4% (inactive)
same,viability decrease,[10],57.2% (active)
same,tube area decrease,[11],55% (active)
same,GLP1 secretion stimulation,[12],-2.3% (inactive)
same,inhibition of viability,[13],92.8% (active)
same,viability decrease (inhibition),[14],69.2% (active)
same,viability decrease (inhibition),[15],65.3% (active)
O=C(OCc1ccccc1)c1ccc(O)cc1,nuclear beta-catenin stimulation,[8]; at 10 µM,4.1% (inactive)
same,nuclear beta-catenin stimulation,"[8]; stimulation, at 2 µM",-0.1%
same,insulin secretion stimulation,[9],0.1% (inactive)
same,viability decrease,[10],-24.5% (inactive)
same,tube area decrease,[11],-8.2% (inactive)
same,GLP1 secretion stimulation,[12],0.1% (inactive)
same,inhibition of viability,[13],16.1% (inactive)
same,viability decrease (inhibition),[14],12.9% (inactive)
same,viability decrease (inhibition),[15],14.4% (inactive)
OC[C@H]1O[C@@H](n2cnc3c(=S)nc[nH]c32)[C@H](O)[C@@H]1O,nuclear beta-catenin stimulation,[8]; at 10 µM,-2.5% (inactive)
same,nuclear beta-catenin stimulation,"[8]; stimulation, at 2 µM",-0.2%
same,insulin secretion stimulation,[9],0.7% (inactive)
same,viability decrease,[10],95.3% (active)
same,tube area decrease,[11],95.4% (active)
same,GLP1 secretion stimulation,[12],-1.6% (inactive)
same,inhibition of viability,[13],84.2% (active)
same,viability decrease (inhibition),[14],78.1% (active)
same,viability decrease (inhibition),[15],73.5% (active)
NC(=O)CCc1ccccc1Oc1nccc(-c2c(-c3ccc(F)cc3)ncn2C2CCNCC2)n1,liver cell % of control,[1],91.6%
same,parasite % of control,[1],151% (inactive)
same,percent of negative control (+Dex),[2],95.5% (inactive)
same,z-score,[2],0.275
same,z-score,[3],0.875 (inactive)
same,z-score,[4],0.861 (inactive)
same,fraction signal,[5],-0.0055 (inactive)
same,z-score,[6]; [16],-0.2 (inactive)
same,z-score,[6]; [17],-0.462
C[C@@H](Oc1cc(-n2cnc3ccc(OC4CCN(C)CC4)cc32)sc1C(N)=O)c1ccccc1Cl,liver cell % of control,[1],70.4%
same,parasite % of control,[1],183% (inactive)
same,percent of negative control (+Dex),[2],73% (inactive)
same,z-score,[2],-2.66
same,z-score,[3],-0.3 (inactive)
same,z-score,[4],-1.72 (inactive)
same,fraction signal,[5],-0.008 (inactive)
same,z-score,[6]; [16],-0.022 (inactive)
same,z-score,[6]; [17],-0.0227
Fc1ccc(-c2ncn(C3CCNCC3)c2-c2ccnc(Oc3ccc(Cl)cc3)n2)cc1,liver cell % of control,[1],79.3%
same,parasite % of control,[1],63.5% (inactive)
same,percent of negative control (+Dex),[2],103% (inactive)
same,z-score,[2],0.58
same,z-score,[3],0.16 (inactive)
same,z-score,[4],-0.186 (inactive)
same,fraction signal,[5],-0.006 (inactive)
same,z-score,[6]; [16],0.00888 (inactive)
same,z-score,[6]; [17],-0.374
